High-throughput results deposited in PubChem BioAssay by Broad Institute.
GSIS activator = GLuc luminescence reporter in INS-1E cells, primary screen for activators of glucose-dependent secretion of insulin | activation, % at 16.6 µM | actives 0.61% (n = 370,000) | INS-1E GLuc reporter insulin secretion, 2-3 h;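 active means lowest replicate activation of at least 40%, so every replicate reaches that level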;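 further: 0% = median of neutral control wells and 100% = median of IBMX positive control wells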
CFTR F508del cor = CFTR F508del correction in bronchial cells | AID 720511 | activity (quench increase), % at 7.58 µM | actives 0.36% (n = 350,000) | CFBE cells, YFP halide quenching; stimulated with forskolin plus potentiator P3; % fluorescence drop versus neutral controls;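 active means mean added fluorescence quench of at least 8% versus neutral control, with both replicates also reaching 8%; inconclusive means only one of the mean or replicate conditions met; inactive means mean below 8% and not both replicates reaching 8%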;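 further: cells transiently co-express mutant CFTR-F508del with the halide-sensitive YFP; corrector assay measuring rescue of mutant channel to the surface after 24 h compound exposure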
PAX8 inh HTS = inhibitors of PAX8 transcriptional activity in RMG-I cells | RMG-I TPO-luciferase reporter, SteadyGlo, 24 h | inhibition, % at 12.6 µM | actives 1.2% (n = 360,000) | AID 652154;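 active means mean replicate inhibition at least 60% with every replicate also reaching 60%; inconclusive means only one of the two criteria is met; inactive means mean below 60% and not all replicates reaching 60%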;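 further: luciferase light reporting Pax8 driven TPO promoter activity; plate controls were median of neutral control wells for no effect and mitoxantrone controls for full effect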
EWS-Fli block = inhibitors of EWS/Fli oncoprotein transcriptional activity | A673 NR0B1-luciferase reporter, viability-normalised | inhibition, % at 12.6 µM | actives 0.67% (n = 350,000) | AID 651661;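 active means mean inhibition of at least 50% after viability correction, with every replicate also passing that limit; inconclusive means mean reaches 50% but only one of two replicates passes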;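 further: firefly luciferase signal divided by Alamar Blue viability fluorescence both relative to DMSO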
PGC1a acetyl inh = PGC1a acetylation modulation, inhibitor mode; inhibition, % at 15.6 µM; U2OS PGC1a acetylation, AlphaScreen anti-acetyl-lysine; with virally co-expressed GCN5 acetyltransferase; actives 0.17% (n = 350,000);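 active means every replicate shows inhibition of at least 40%; inconclusive means mean inhibition at least 40% but some replicate below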;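 further: 0% = neutral control wells and 100% = positive control wells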
Env fusion inh = inhibitors of HIV Env-mediated cell fusion; HeLa-JRFL Env/CEM21 cell fusion, luciferase; inhibition, % at 12.3 µM; actives 1.1% (n = 360,000);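 active means mean replicate inhibition score of at least 50 and every replicate individually at or above 50; inconclusive means only one of the two criteria met; inactive means mean below 50 and not all replicates reaching 50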;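 further: 0% = plate neutral controls and 100% = maraviroc near 300 nM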
Numbers without * were called inactive; i = inactive; ? = inconclusive; nt = no result given; ! = not active in a repeat; [ ] = dose if it differs, or a comment. Most compounds without a hit are left out; they make up all but 2.7% or so of the library.

SMILES	GSIS activator	CFTR F508del cor	PAX8 inh HTS	EWS-Fli block	PGC1a acetyl inh	Env fusion inh
COc1cccc(S(=O)(=O)Nc2ccc3c(c2)OC[C@H](C)NC[C@H](C)[C@@H](OC)CN(C)C3=O)c1	8.9	1.5	nt	4.1	7.0	-21.1[16.7 µM]
CCOC(=O)c1cc2sccc2n1CC(=O)N1CCc2ccccc21	5.9	nt	nt	nt	2.0	62.3*
C[C@H](CO)N1C[C@H](C)[C@@H](CN(C)C(=O)NC2CCCCC2)Oc2c(cccc2N(C)C)C1=O	-8.0	-2.5	0.4	-7.7	2.5	84.6*!
CCCCCCN1C[C@H](O)[C@@H](n2cc(-c3ccc(F)cc3)nn2)C[C@@H]1c1ccc(Cl)cc1	4.9	-0.1	-31.5	9.4	-0.8	2.9
CC(C)NC(=O)Nc1ccc2c(c1)C(=O)N([C@H](C)CO)C[C@H](C)[C@@H](CN(C)S(C)(=O)=O)OCCCC[C@H](C)O2	19.0	-0.4	-9.5	0.3	0.2	6.9[16.7 µM]
CC1(Cc2ccc(C(F)(F)F)o2)C(=O)Nc2ccc(-c3cccc(C(F)(F)F)c3)cc21 (configuration not stated)	173.4*	-1.3	29.8	6.5	nt	25.6
COc1ccc(S(=O)(=O)NCc2ccccn2)cc1NC(=O)c1ccccc1F	8.3	8.6*	42.6	46.1	5.9	-143.9
Cc1ccc(S(=O)(=O)Nc2ccc3c(c2)C(=O)N([C@H](C)CO)C[C@@H](C)[C@H](CN(C)C(=O)Nc2ccc(F)cc2)OCCCC[C@@H](C)O3)cc1	-6.5	-2.3	61.0*	12.2	5.0	-29.6[16.7 µM]
O=[N+]([O-])c1ccc(COc2ccc(-c3[nH]ncc3-c3ccc(Cl)cc3)c(O)c2)cc1	41.2*	nt	26.6	nt	-0.3	nt
COc1ccc2nc3ccccc3nc2c1NC(=O)c1ccc(Cl)cc1	70.1*	nt	16.6	nt	-0.3	-3.9
CCCCCCCCCCOC(=O)Cn1c(COc2cccc(C)c2)[n+](C)c2ccccc21	171.4*	-2.6	36.4	14.6	nt	25.6
COc1ccc(-n2nc(C(=O)NCC(=O)Nc3cc(OC)c(OC)c(OC)c3)c3ccccc3c2=O)cc1Cl	-3.8	-0.6	80.9*	7.6	4.1	22.0
C[C@@H]1CCCCO[C@H](CN(C)C(=O)Nc2ccc3c(c2)OCO3)[C@@H](C)CN([C@H](C)CO)C(=O)c2cc(NC(=O)c3ccncc3)ccc2O1	22.0	-1.7	nt	-2.0	3.2	18.1[16.7 µM]
Cc1cccc(NC(=O)c2nc[nH]c2C(=O)NCCCCNC(=O)c2[nH]cnc2C(=O)Nc2cccc(C)c2)c1	-6.4	2.2	4.3	22.2	nt	69.9*
C[C@@H]1CN([C@@H](C)CO)C(=O)Cc2cc(NC(=O)Nc3ccc(F)cc3)ccc2O[C@H]1CN(C)Cc1ccc(Oc2ccccc2)cc1	-19.5	-3.6	?	27.1	-7.1	18.4[16.7 µM]
C(=N\NC1=Nc2cccc3cccc1c23)/c1ccccc1	10.9	nt	-99.6	nt	nt	i
Cc1ccc(-c2cc(C(=O)N3CCOCC3)no2)cc1	0.2	-1.8	9.3	54.1*	nt	19.0
C[C@@H]1CN([C@@H](C)CO)C(=O)c2cc(-c3cncnc3)cnc2O[C@H]1CN(C)C(=O)Cc1cccnc1	5.2	0.0	nt	-4.4	6.1	-29.6[16.7 µM]
C[C@@H]1CCCCO[C@@H](CN(C)C(=O)Nc2ccc(F)cc2)[C@@H](C)CN([C@H](C)CO)C(=O)c2cc(NS(=O)(=O)c3ccc(F)cc3)ccc2O1	-19.9	-1.4	-7.3	-7.5	-1.4	11.0[16.7 µM]
COc1ccc(S(=O)(=O)Nc2ccc3c(c2)C(=O)N([C@@H](C)CO)C[C@H](C)[C@@H](CN(C)S(=O)(=O)c2ccc(F)cc2)O3)cc1	-10.8	0.6	nt	-6.1	2.3	17.9[16.7 µM]
Cc1sc2nc(C3CC3)nc(SCC(=O)N3CCc4ccccc4C3)c2c1C	nt	nt	nt	nt	nt	55.1*
O=C(NCCc1ccccc1)c1ccc2c(c1)OCCO2	nt	2.1	nt	90.2*	nt	92.2*
CCN1CCN(c2sc(S(C)(=O)=O)nc2S(=O)(=O)c2ccc(C)cc2)CC1	1.6	-6.7	71.0*	12.4	-2.2	7.5
COc1ccccc1-c1ccc2c(c1)O[C@H](CN(C)S(=O)(=O)c1ccc(C)cc1)[C@H](C)CN([C@@H](C)CO)S2(=O)=O	17.6	3.7	15.5	-2.9	-11.5	42.6*[16.7 µM]
COc1ccc(CN(C)C[C@H]2OCCCC[C@@H](C)Oc3ccc(NC(=O)Nc4ccccc4)cc3C(=O)N([C@@H](C)CO)C[C@@H]2C)cc1	-18.6	-0.6	-11.1	-8.8	-6.8	-91.1[16.7 µM]
SMILES	GSIS activator	CFTR F508del cor	PAX8 inh HTS	EWS-Fli block	PGC1a acetyl inh	Env fusion inh
Cc1cc(C)c(C#N)c(SCc2nnc(-c3ccccc3)o2)n1	21.2	nt	17.5	78.5*	-23.6	-96.9
Cc1nn(-c2ccccc2)c(Cl)c1/C=N/O	13.1	-2.1	-16.3	-8.1	nt	-19.6
COc1ccc(NC(=O)N(C)C[C@H]2OCCCC[C@H](C)Oc3ccc(NC(=O)c4ccncc4)cc3C(=O)N([C@@H](C)CO)C[C@@H]2C)cc1	-16.5	-0.2	-29.6	5.2	24.9	-3.9[16.7 µM]
O=S(=O)(c1ccccc1F)N1CC[C@@H]2[C@H]1c1cc(-c3cccc(F)c3)ccc1N[C@@H]2CO	-10.5	0.5	100.5*	28.9	-16.6	nt
CC1Cc2ccccc2N1c1ncnc(N)c1[N+](=O)[O-] (configuration not stated)	-16.4	-8.2	-15.4	6.9	nt	65.5*
O=C(CSc1nc2ccccc2c(=O)n1Cc1ccco1)NCc1ccccc1	nt	nt	nt	nt	6.9	-45.4
C[C@@H]1CN([C@H](C)CO)C(=O)c2cc(NS(=O)(=O)c3ccc(F)cc3)ccc2O[C@H]1CN(C)Cc1ccc(C(F)(F)F)cc1	-21.8	-0.9	-34.0	7.5	?	71.5*[16.7 µM]
COc1ccc2c3c(n(C)c2c1)[C@H](CO)N(C(=O)C1CCOCC1)CC31CCN(Cc2cccc(F)c2)CC1	-16.2	-0.5	nt	29.9	nt	55.1*[16.7 µM]
COc1ccc(CN(C)C[C@@H]2Oc3ccc(NS(=O)(=O)c4c(C)noc4C)cc3CC(=O)N([C@@H](C)CO)C[C@H]2C)cc1	1.8	-3.6	nt	-10.9	-5.7	-6.5[16.7 µM]
Cc1noc(C)c1S(=O)(=O)N(C)C[C@H]1OCCCC[C@@H](C)Oc2ccc(NC(=O)Nc3ccccc3)cc2C(=O)N([C@@H](C)CO)C[C@H]1C	-9.0	-2.4	5.7	4.1	4.2	-63.4[16.7 µM]
Cc1ccc(N(CC(O)CN2CCCC2)S(=O)(=O)c2ccc(C)cc2)cc1 (configuration not stated)	-14.5	nt	nt	nt	3.1	nt
COc1ccc(N(C(=O)c2ccco2)C(C(=O)NC2CCCC2)c2cccs2)c(OC)c1 (configuration not stated)	-2.2	-1.3	-3.5	10.9	nt	2.5
COc1cc(C(O)CO)ccc1OS(=O)(=O)O (configuration not stated)	nt	10.0*	-3.4	-4.1	nt	30.0
CCOC(=O)c1sc(N)nc1C(C)C	nt	nt	nt	nt	4.2	nt
COc1cc(CSc2nnnn2-c2ccc(C)cc2)cc(OC)c1OC	nt	nt	nt	nt	-8.1	95.2*
COC(=O)c1ccc2[nH]c3cccc(/C(=C/c4ccccc4)c4ccccc4)c3c2c1	nt	0.8	16.9	-0.3	-61.3	31.8
